This is a sample that favours compounds with a hit; in the whole collection about 2.9% have one here.
LYPLA1 counter: LYPLA1 (human) inhibition in PME1 counter-screen. recombinant LYPLA1, FP-Rh probe fluorescence polarization. inhibition, % at 5.9 µM. 320,000 tested, 0.16% active;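 active = inhibition above the mean of all tested compounds plus 3 SD, set per campaign, cut at about 14% in these data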;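 note: inhibitors block serine hydrolase probe labeling of LYPLA1 so polarization falls; 0% = enzyme with DMSO and 100% = wells lacking LYPLA1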
PAFAH1B3 inh: blocks human PAF acetylhydrolase 1B catalytic subunit 3; recombinant PAFAH1B3, FP-rhodamine probe, fluorescence polarization; Q15102; 340,000 tested, 0.28% active; inhibition, % at 3.39 µM;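 active = inhibition above the screen-wide average of all tested compounds plus 3 SD, cut at about 25% in these data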;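 note: 0% = enzyme with DMSO only and 100% = wells lacking PAFAH1B3 protein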
PAFAH2 FP inh: PAFAH2 (human) inhibition | 340,000 tested, 0.99% active | recombinant PAFAH2, FP-rhodamine activity probe, fluorescence polarization | inhibition, % at 3.39 µM;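 active = inhibition above the mean over all tested compounds plus 3 SD, cut at about 30% in these data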;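 note: inhibitors block probe labeling of enzyme so polarization drops; 0% = enzyme with DMSO and 100% = wells lacking PAFAH2 protein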
pPAFAH inh: inhibitors of human plasma PAF acetylhydrolase (pPAFAH). AID 463082. recombinant pPAFAH, FP-rhodamine probe fluorescence polarization. 330,000 tested, 1.5% active. inhibition, % at 3.39 µM. Q13093;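 active = inhibition above the mean inhibition across the screen plus 3 SD, cut at about 25% in these data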;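 note: inhibitors block binding of the rhodamine activity-based probe so polarization drops; 0% = enzyme with DMSO and 100% = wells lacking pPAFAH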
Target sequence (Q13093 whole entry, looked up): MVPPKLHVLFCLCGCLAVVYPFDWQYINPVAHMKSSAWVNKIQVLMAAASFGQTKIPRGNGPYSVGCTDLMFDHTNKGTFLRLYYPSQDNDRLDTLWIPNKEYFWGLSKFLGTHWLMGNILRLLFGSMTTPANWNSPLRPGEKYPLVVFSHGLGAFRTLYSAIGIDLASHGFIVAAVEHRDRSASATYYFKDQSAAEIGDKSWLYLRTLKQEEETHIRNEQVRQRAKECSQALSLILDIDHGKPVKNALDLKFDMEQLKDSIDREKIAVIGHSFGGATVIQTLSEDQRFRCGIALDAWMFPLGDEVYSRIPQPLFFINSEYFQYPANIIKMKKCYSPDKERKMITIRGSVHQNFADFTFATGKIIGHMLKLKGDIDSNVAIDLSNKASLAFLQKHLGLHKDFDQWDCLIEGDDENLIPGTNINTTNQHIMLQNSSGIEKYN
LYPLA2 inh: counter-screen for PME1 inhibitors: inhibitors of human LYPLA2 | inhibition, % at 5.9 µM | 320,000 tested, 0.38% active | O95372 | recombinant LYPLA2, FP-Rh probe fluorescence polarization;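 active = inhibition above the screen-wide mean plus 3 SD, limit set per campaign, cut at about 26% in these data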;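 note: 0% = LYPLA2 with DMSO and 100% = wells lacking LYPLA2 enzyme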
PAFAH1B2 FP inh: blocks human PAF acetylhydrolase 1b catalytic subunit 2; P68402; recombinant PAFAH1B2, FP-rhodamine activity probe, fluorescence polarization; inhibition, % at 3.39 µM; 340,000 tested, 1.2% active;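 active = inhibition above the mean of all tested compounds plus 3 SD, cut at about 24% in these data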;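 note: 0% = enzyme with DMSO and 100% = wells lacking PAFAH1B2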
Target sequence (P68402 whole entry, looked up): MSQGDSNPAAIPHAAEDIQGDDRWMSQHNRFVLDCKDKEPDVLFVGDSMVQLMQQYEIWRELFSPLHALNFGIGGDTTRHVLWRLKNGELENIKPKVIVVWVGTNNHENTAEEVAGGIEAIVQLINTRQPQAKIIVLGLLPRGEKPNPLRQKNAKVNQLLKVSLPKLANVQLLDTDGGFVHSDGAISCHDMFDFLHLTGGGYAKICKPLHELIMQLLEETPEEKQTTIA
pPAFAH FP conf: pPAFAH (human) inhibition, confirmed; inhibition, % at 3.39 µM; 2,300 tested, 72% active; recombinant pPAFAH, FP-Rh probe fluorescence polarization; shares compounds with pPAFAH inh;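 active = mean inhibition of the triplicate above the hit cutoff set for the earlier primary screen, cut at about 25% in these data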;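 note: 0% = enzyme with DMSO and 100% = wells lacking pPAFAH enzyme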
Starred values were filed as active, the others as inactive.

How did COc1cc(/C=C2\SC(=O)N(c3ccc(O)cc3)C2=O)cc(OC)c1OC do in these assays?
LYPLA1 counter: -0.4; PAFAH1B3 inh: 4.5; PAFAH2 FP inh: -0.5; pPAFAH inh: 0.8; LYPLA2 inh: -3.6; PAFAH1B2 FP inh: -2.8

How did COC(=O)CSc1cc(C(=O)c2nccn2C)c2ccccc2n1 do in these assays?
LYPLA1 counter: 0.4; PAFAH1B3 inh: 4.7; PAFAH2 FP inh: 0.3; pPAFAH inh: 42.8*; LYPLA2 inh: 14.0; PAFAH1B2 FP inh: -1.1; pPAFAH FP conf: 21.9

Results for CCN(CC)C(=O)[C@H]1C[C@H](CC(=O)NC/C=C(\C)CCC=C(C)C)C(=O)N2CCc3c([nH]c4cc(CCC(=O)N(C)C)ccc34)[C@]12C ?
PAFAH1B3 inh: 6.0; PAFAH2 FP inh: -3.5; pPAFAH inh: 63.1*; PAFAH1B2 FP inh: 2.0; pPAFAH FP conf: 49.6*

What do the screens show for `CCSc1ccc2c(c1)N(CCCN1CCN(C)CC1)c1ccccc1S2`?
LYPLA1 counter: -1.1; PAFAH1B3 inh: 14.7; PAFAH2 FP inh: 21.4; pPAFAH inh: 37.0*; LYPLA2 inh: -2.6; PAFAH1B2 FP inh: -0.1; pPAFAH FP conf: 41.9*

Results for O=C(COC(=O)Cc1ccsc1)NCc1ccc(Cl)cc1 ?
LYPLA1 counter: 0.1; PAFAH1B3 inh: 7.0; PAFAH2 FP inh: 4.0; pPAFAH inh: 17.4; LYPLA2 inh: 4.1; PAFAH1B2 FP inh: 8.1

How did Cc1ccc(S(=O)(=O)/N=C2/NC(=O)/C(=C/c3cc([N+](=O)[O-])ccc3O)S2)cc1 do in these assays?
LYPLA1 counter: -0.1; PAFAH1B3 inh: 43.8*; PAFAH2 FP inh: 48.3*; pPAFAH inh: 41.4*; LYPLA2 inh: 1.2; PAFAH1B2 FP inh: 60.8*; pPAFAH FP conf: 62.6*

Results for N#C/C(=N\Nc1cccc([N+](=O)[O-])c1)C(=O)c1ccc(Br)cc1 ?
LYPLA1 counter: 13.3; PAFAH1B3 inh: 23.7; PAFAH2 FP inh: 34.7*; pPAFAH inh: 59.9*; LYPLA2 inh: 7.1; PAFAH1B2 FP inh: 14.3; pPAFAH FP conf: 61.2*

Results for CCCCOc1ccc(Nc2cc(Cl)ccc2C(=O)O)cn1 ?
LYPLA1 counter: 2.0; PAFAH1B3 inh: 11.7; PAFAH2 FP inh: 9.1; pPAFAH inh: 56.6*; LYPLA2 inh: 2.1; PAFAH1B2 FP inh: 5.9; pPAFAH FP conf: 40.6*

How did O=S(=O)(Nc1ccc2c(c1)nc1n2CCN(Cc2ccccc2)C1)c1ccc(Cl)cc1 do in these assays?
LYPLA1 counter: -1.7; PAFAH1B3 inh: -3.1; PAFAH2 FP inh: 4.2; pPAFAH inh: 38.4*; LYPLA2 inh: 7.4; PAFAH1B2 FP inh: 32.8*; pPAFAH FP conf: 7.0

Results for COc1ccc(C(=O)Nc2ccnn2C2CCN(C(=O)CCC(F)(F)F)CC2)cc1 ?
LYPLA1 counter: 1.4; PAFAH1B3 inh: 0.9; PAFAH2 FP inh: 0.9; pPAFAH inh: 5.8; LYPLA2 inh: 3.0; PAFAH1B2 FP inh: -1.2

Results for O=C(Nc1ccc(-c2nc3ccccc3o2)cc1)c1cc(-n2cnnc2)ccc1Cl ?
LYPLA1 counter: -7.6; PAFAH1B3 inh: -0.8; PAFAH2 FP inh: -4.2; pPAFAH inh: 7.7; LYPLA2 inh: -1.0; PAFAH1B2 FP inh: -1.5

Results for O=C1C(Nc2ccccc2)=C/C(=N/S(=O)(=O)c2cccs2)c2ccccc21 ?
LYPLA1 counter: -3.8; PAFAH1B3 inh: 62.2*; PAFAH2 FP inh: 49.3*; pPAFAH inh: 62.5*; LYPLA2 inh: 0.6; PAFAH1B2 FP inh: 37.9*; pPAFAH FP conf: 60.4*

What do the screens show for `Cc1ccc(N=Cc2cc(Cc3ccccc3Cl)cc([N+](=O)[O-])c2O)c(O)c1`?
LYPLA1 counter: -0.4; PAFAH1B3 inh: 7.5; PAFAH2 FP inh: 11.8; pPAFAH inh: 47.8*; LYPLA2 inh: 7.3; PAFAH1B2 FP inh: 8.9; pPAFAH FP conf: 62.4*

What do the screens show for `COc1ccc(C(=O)N2CCc3ccccc32)cc1`?
LYPLA1 counter: -1.4; PAFAH1B3 inh: 9.6; PAFAH2 FP inh: 2.4; pPAFAH inh: 5.8; LYPLA2 inh: -4.8; PAFAH1B2 FP inh: -0.3

What do the screens show for `CC(Oc1ccc(-c2ccccc2)c(F)c1)c1ccn(S(=O)(=O)c2ccc(Cl)cc2)n1` (stereo unspecified)?
LYPLA1 counter: -4.1; PAFAH1B3 inh: -8.0; PAFAH2 FP inh: 1.2; pPAFAH inh: 4.8; LYPLA2 inh: -12.2; PAFAH1B2 FP inh: -5.3

What do the screens show for `O=C(CCNC(=O)Cn1ccc2ccccc2c1=O)NCCN1CCN(c2cccc(Cl)c2)CC1`?
LYPLA1 counter: -4.0; PAFAH1B3 inh: 8.9; PAFAH2 FP inh: -1.6; pPAFAH inh: 12.0; LYPLA2 inh: 2.9; PAFAH1B2 FP inh: 4.2

What do the screens show for `CCOC(=O)C1CCN(Cc2ccc(OCc3ccccc3)c(OC)c2)CC1`?
LYPLA1 counter: 1.5; PAFAH1B3 inh: 9.1; PAFAH2 FP inh: 0.8; pPAFAH inh: 71.6*; LYPLA2 inh: 2.3; PAFAH1B2 FP inh: 1.1; pPAFAH FP conf: -0.7

Results for CN1CCN(CCCN2c3ccccc3Sc3ccc(Cl)cc32)CC1 ?
LYPLA1 counter: 3.3; PAFAH1B3 inh: 8.1; PAFAH2 FP inh: 4.7; pPAFAH inh: 45.0*; LYPLA2 inh: 7.3; PAFAH1B2 FP inh: 0.7; pPAFAH FP conf: 41.8*

Results for CCOC(=O)C1=C(C)N(C[C@@H]2CC[C@@H](Cc3ccc(-c4ccccc4)cc3)O2)C(=O)NC1c1ccc(C(F)(F)F)cc1 (stereo partly specified) ?
PAFAH1B3 inh: 2.2; PAFAH2 FP inh: 1.4; pPAFAH inh: 7.9; PAFAH1B2 FP inh: 7.5

What do the screens show for `Cn1c(=O)c(-[n+]2ccccc2)c([O-])c2ccccc21`?
LYPLA1 counter: 0.0; PAFAH1B3 inh: -5.4; PAFAH2 FP inh: 3.7; pPAFAH inh: -0.5; LYPLA2 inh: 3.5; PAFAH1B2 FP inh: 2.0

What do the screens show for `NS(=O)(=O)c1ccc(CNC(=O)Cc2cccs2)cc1`?
LYPLA1 counter: -5.6; PAFAH1B3 inh: 6.4; PAFAH2 FP inh: 10.5; pPAFAH inh: 35.2*; LYPLA2 inh: -4.8; PAFAH1B2 FP inh: -1.9; pPAFAH FP conf: 7.4

How did COc1ccc(S(=O)(=O)N2CCN(C(=O)c3cc4c(s3)CCC4)CC2)cc1 do in these assays?
PAFAH1B3 inh: 12.8; PAFAH2 FP inh: 24.9; pPAFAH inh: 43.1*; PAFAH1B2 FP inh: 6.3; pPAFAH FP conf: 34.5*

What do the screens show for `O=C(O)CN=C1NC2(CCCCC2)Cc2ccccc21`?
LYPLA1 counter: 1.9; PAFAH1B3 inh: 3.0; PAFAH2 FP inh: 1.6; pPAFAH inh: -4.8; LYPLA2 inh: -7.6; PAFAH1B2 FP inh: 3.9

What do the screens show for `CCOc1cc(CNCCO)cc(Br)c1OCc1ccc(Cl)cc1Cl`?
LYPLA1 counter: 2.3; PAFAH1B3 inh: -0.1; PAFAH2 FP inh: -3.1; pPAFAH inh: 42.0*; LYPLA2 inh: 2.8; PAFAH1B2 FP inh: 3.7; pPAFAH FP conf: 30.4*

Results for COc1ccccc1C(=O)NNc1ncc(C)s1 ?
LYPLA1 counter: -4.2; PAFAH1B3 inh: 10.8; PAFAH2 FP inh: 5.2; pPAFAH inh: 7.9; LYPLA2 inh: -3.1; PAFAH1B2 FP inh: 8.1

Bioassay records from PubChem.
